Bioassay records: PubChem BioAssay, Broad Institute
PD-1 reverse act – activators reversing PD-1 mediated T-cell inhibition, primary screen, luminescence, primary human CD4 T cells, PD-L1 beads; CellTiter-Glo 96 h; activation, % (concentration not given with the values); 29,000 tested, under 10 active; AID 2316, 2010; call rule not given here;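 note: 0% = median vehicle wells and 100% = positive control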
YB-1 expr inh – inhibitors of YB-1 gene expression, primary screen, cell-based, fluorescence; U2OS, qRT-PCR YB-1 vs CDIP delta delta Cp, 16 h; hits give high values; zero = DMSO, each unit about twofold; delta delta Cp (YB-1 minus CDIP) (test concentration not listed); hit rate 0.37% among 30,000;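 active = delta delta Cp rounded down to an integer at or above 3, about 3 SD of DMSO wells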;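 note: higher means less YB-1 transcript or more CDIP transcript relative to DMSO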
MITF inh – inhibitors of MITF, primary screen, MITF inhibitor project, cell-based, luminescence | TRPM1 promoter luciferase, 24 h | inhibition, % (concentration not given with the values) | hit rate 0.28% among 37,000; in the data active = inhibition above about 85%; inconclusive = no clear call, values can overlap the other calls; inactive = below about 68%;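 note: human melanocyte line stably carrying TRPM1 promoter luciferase reporter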
NOMO-1 viab – NOMO-1 AML cell viability reduction, primary screen, STK33 inhibitor project, CellTiter-Glo luminescence. AID 2330, 2010. hit rate 7.5% among 37,000. inhibition, % (concentration not given with the values). NOMO-1 AML viability, 72 h; in the data active = inhibition above about 80%; inconclusive = no clear call, values can overlap the other calls
Shh pathway inh – Hedgehog pathway signaling inhibitors, primary screen, luminescence, Shh-LIGHT2 cells, Gli-luciferase; AID 2313, 2010; Shh-LIGHT2 Gli-luciferase reporter, 30 h; hit rate 2.1% among 22,000; inhibition, % (test concentration not listed);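 active = mean inhibition across valid replicates above about 65%, limit read from the data; inconclusive = mean under the limit, yet half or more replicates past it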;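 note: pathway switched on by Shh-conditioned medium diluted 1 in 25 in low serum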
Active calls of the source: *; ? = inconclusive; . = no result given; ! = repeats disagree. Most compounds without a hit are left out; they make up all but 7.4% or so of the library.

SMILES | PD-1 reverse act | YB-1 expr inh | MITF inh | NOMO-1 viab | Shh pathway inh
CN1C(=O)C(O)(CC(=O)c2ccco2)c2cc(Cl)ccc21 (configuration not stated) | 1 | . | 24 | 133* | .
Cc1noc(C)c1S(=O)(=O)Nc1ccc2c(c1)C(=O)N([C@@H](C)CO)C[C@H](C)[C@@H](CN(C)Cc1ccc(C(=O)Nc3ccccc3N)cc1)O2 | -1 | 0.25 | 3 | 8 | .
Cc1ccc(S(=O)(=O)N(C)C[C@@H]2Oc3ccc(NC(=O)Nc4ccc5c(c4)OCO5)cc3CC(=O)N([C@@H](C)CO)C[C@@H]2C)cc1 | . | 0.54 | 26 | 108* | -58
CC(=O)N1N=C2c3ccccc3CCC2C1c1cccs1 (configuration not stated) | -1 | -0.092 | 27 | -7 | .
Cc1oc2c(c1C(=O)NCc1ccccc1)C(=O)c1ccccc1C2=O | -3 | 0.24 | 58 | 140* | 93*
COc1ccc(-c2nnc(SCC(=O)c3ccc(-c4ccccc4)cc3)o2)cc1OC | -1 | . | 28 | 34 | .
CC1=COC=C(C=NCc2ccccc2)N1c1ccccc1 | 0 | -0.98 | 5 | 17 | .
COc1ccc(NC(=O)Nc2cccc3c2O[C@@H](CN(C)Cc2ccc(C(=O)Nc4ccccc4N)cc2)[C@@H](C)CN([C@@H](C)CO)C3=O)cc1 | -4 | -0.2 | 12 | 129* | .
Cn1cnc([N+](=O)[O-])c1Sc1ncnc2nc[nH]c12 | 2 | 0.15 | 23 | 119* | 22
C[C@@H]1CN([C@H](C)CO)C(=O)Cc2cc(NS(=O)(=O)c3ccccc3)ccc2O[C@@H]1CN(C)Cc1ccc(Cl)c(Cl)c1 | -7 | 0.32 | 4 | 85* | ?
C=C1C(=O)O[C@@H]2[C@H]1[C@H](O)C[C@]1(C)[C@@H](O)CC=C(C)[C@@H]21 | -3 | -0.00055 | 8 | 115* | -11
C[C@@H]1CN([C@@H](C)CO)C(=O)c2cccc(NC(=O)Nc3ccc4c(c3)OCO4)c2O[C@@H]1CN(C)Cc1ccc(-c2ccccc2)cc1 | -5 | -0.14 | -8 | 116* | 45
C[C@@H]1CN([C@@H](C)CO)C(=O)c2cc(NS(=O)(=O)c3ccc(F)cc3)ccc2O[C@H]1CN(C)Cc1ccc(Cl)c(Cl)c1 | -2 | -0.15 | 24 | ? | .
Cc1ccc(S(=O)(=O)Nc2ccc3c(c2)C(=O)N([C@@H](C)CO)C[C@@H](C)[C@@H](CN(C)Cc2ccc(-c4ccccc4)cc2)O3)cc1 | -1 | -0.21 | -6 | 101* | -33
C[C@@H]1CN([C@H](C)CO)C(=O)Cc2cc(NC(=O)CCCCCC(=O)Nc3ccccc3N)ccc2O[C@@H]1CN(C)C | 2 | -0.56 | -7 | 48 | .
Cc1ccc(S(=O)(=O)c2c(C)nn(C(C)(C)C)c2OC(=O)c2ccccc2C(F)(F)F)cc1 | -3 | . | 7 | 61 | .
CCn1c2c(c3cc(Br)ccc31)CCCC2=O | -4 | -0.089 | -8 | 24 | 8
C[C@@H]1CN([C@H](C)CO)C(=O)c2cc(NC(=O)NC3CCCCC3)ccc2O[C@@H]1CN(C)Cc1ccc(-c2ccccc2)cc1 | . | 0.16 | -12 | 87* | -23
C[C@@H]1CN([C@@H](C)CO)C(=O)Cc2cc(NS(=O)(=O)c3ccc(Cl)cc3)ccc2O[C@@H]1CN(C)Cc1ccccc1 | -2 | -0.15 | -14 | ? | 29
C[C@H]1CN([C@@H](C)CO)C(=O)c2cccc(NC(=O)C3CCCCC3)c2O[C@@H]1CN(C)CC1CCCCC1 | . | 0.46 | -3 | ? | 10
Cc1noc(C)c1S(=O)(=O)Nc1cccc2c1O[C@@H](CN(C)Cc1ccc(C(=O)O)cc1)[C@@H](C)CN([C@@H](C)CO)C2=O | 0 | -0.2 | -3 | 25 | -32
C[C@@H]1CN([C@@H](C)CO)C(=O)c2cccc(NC(=O)C3CCCCC3)c2O[C@H]1CN(C)Cc1ccc(C(F)(F)F)cc1 | -2 | -0.28 | 22 | 105* | 26
c1ccc(-n2ncc3c(N4CCc5ccccc54)ncnc32)cc1 | 3 | 0.26 | -19 | -4 | -126
C[C@@H]1CCCCO[C@@H](CN(C)C(=O)Nc2ccc(C(F)(F)F)cc2)[C@@H](C)CN([C@H](C)CO)C(=O)c2cc(NS(=O)(=O)c3ccc(F)cc3)ccc2O1 | -8 | 0.48 | 40 | 110* | 98*
Cc1noc(C)c1S(=O)(=O)Nc1cccc2c1O[C@@H](CN(C)Cc1ccc(C(=O)Nc3ccccc3N)cc1)[C@@H](C)CN([C@H](C)CO)C2=O | 1 | -0.37 | 11 | 83* | .
SMILES | PD-1 reverse act | YB-1 expr inh | MITF inh | NOMO-1 viab | Shh pathway inh
COc1ccc(NC(=O)Nc2ccc3c(c2)CC(=O)N([C@H](C)CO)C[C@H](C)[C@H](CN(C)S(=O)(=O)c2ccc(F)cc2)O3)cc1 | . | 0.051 | 25 | 126* | -48
COc1ccc(NC(=O)Nc2ccc3c(c2)CC(=O)N([C@@H](C)CO)C[C@H](C)[C@@H](CN(C)Cc2ccc(Cl)c(Cl)c2)O3)cc1 | . | -0.0048 | 9 | 46 | 11
CCn1c2c(c3cc(OCc4ccccc4)ccc31)CCCC2=O | 1 | 0.28 | -25 | 38 | 77*
C[C@H]1CN([C@@H](C)CO)C(=O)Cc2cc(NC(=O)Nc3ccc(F)cc3)ccc2O[C@H]1CN(C)Cc1ccc(Cl)c(Cl)c1 | . | 0.36 | 26 | 127* | 4
C[C@@H]1CN([C@@H](C)CO)C(=O)c2cc(N(C)C)ccc2O[C@@H]1CN(C)Cc1ccc(C(=O)Nc2ccccc2N)cc1 | -3 | 0.21 | 36 | 110* | .
COc1ccc(CN(C)C[C@H]2Oc3ccc(NC(=O)Nc4ccc(C(F)(F)F)cc4)cc3C(=O)N([C@H](C)CO)C[C@H]2C)cc1 | . | -0.24 | -12 | 129* | 19
C[C@@H]1CN([C@H](C)CO)C(=O)c2cc(NC(=O)Nc3ccc4c(c3)OCO4)ccc2O[C@H]1CN(C)Cc1ccncc1 | 2 | -0.14 | 1 | -6 | .
C[C@H]1CN([C@@H](C)CO)C(=O)c2cc(NC(=O)CCCCCC(=O)Nc3ccccc3N)ccc2O[C@H]1CN(C)Cc1ccc(-c2ccccc2)cc1 | -2 | -0.063 | 11 | 109* | .
O=S(=O)(c1ccc(-c2ccccn2)s1)N1CCCCC1 | 0 | -0.12 | -1 | 15 | -6
Nc1cc(N)cc(C(=O)OCN2C(=O)c3ccccc3C2=O)c1 | 0 | -0.18 | -5 | 10 | -2
c1ccc(C2C3=C(CCCC3)SC3=C2CCCC3)cc1 | -1 | 0.082 | -10 | 98* | -12
COc1ccc(NC(=O)CCn2cnc3ccccc3c2=O)cc1OC | . | . | -21 | -8 | .
COc1ccc(CN2C(=O)C(O)(CC(=O)c3ccc(Cl)s3)c3ccccc32)cc1OC (configuration not stated) | . | . | 1 | 109* | .
Cc1ccc(C(=O)CC2(O)C(=O)N(Cc3cccc4ccccc34)c3ccccc32)cc1 (configuration not stated) | . | . | 40 | 32 | .
N#CC1=C(N)C(C#N)=c2s/c(=C/c3cccc(F)c3)c(=O)n2C1c1cccc(F)c1 (configuration not stated) | 1 | 0.18 | -13 | 116* | -26
N#Cc1cc(C#N)c(SCC(=O)NC2CCCCC2)nc1N | 0 | -0.034 | 26 | 5 | -2
CC(C)(C)NC(=O)C[n+]1cccc(/C=N/O)c1 | 1 | 0.054 | -10 | 2 | -18
